Screening data (PubChem BioAssay)
Most compounds without a hit are left out; they make up all but 3% or so of the library.
Tau fibril ThT: blocks human tau fibril formation measured by thioflavin T; recombinant tau K18 P301L, heparin-induced fibrillization, ThT fluorescence; Potency, µM (doses to about 57.4 µM), most hits filed as inhibitors; hit rate 2.1% among 270,000; note: nearly all actives have a fitted effect of over 55% in size
Target sequence (P10636 561-689 P618L limits assumed): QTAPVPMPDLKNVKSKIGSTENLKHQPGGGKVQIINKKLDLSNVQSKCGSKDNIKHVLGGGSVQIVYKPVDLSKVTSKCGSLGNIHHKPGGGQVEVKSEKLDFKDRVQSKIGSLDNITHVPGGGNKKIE
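Fibril formation assay: tau K18 P301L at 15 uM with trace Alexa 594 label, heparin inducer 20 uM, pH 7 sodium acetate buffer, 37 C for 6 hr; endpoint ThT signal.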
TR SRC2 fluor cs: alters Texas Red total fluorescence, flagging assay interference; TRb/SRC2 Texas Red total fluorescence interference; hit rate 0.29% among 280,000; AID 1479; Potency, µM (series often up to 106 µM); active = well fitted curve in either direction with a large enough effect; inconclusive = small, poorly fitted or top-dose-only effect
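Human TRb ligand-binding domain at 0.6 uM with 20 nM Texas Red SRC2 peptide in Tris buffer containing 1 uM T3 and 5% DMSO, incubated with compound 5 h at ambient temperature. Total fluorescence (555/632 nm) calculated as parallel + 2 × perpendicular.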
Tau fibril FP: blocks human tau fibril formation measured by polarization | AID 1468 | K18 P301L tau heparin fibrillization, Alexa594 FP, 6 h | Potency, µM (titrated, usually from 57.7 µM), hits mostly inhibitors | hit rate 0.39% among 280,000; note: nearly all actives have a fitted effect of over 55% in size
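Compound effects on tau fibrillization are measured by Alexa 594 fluorescence polarization (ex 555, em 632 nm). K18 P301L tau is used at 15 uM with 0.24 uM labeled tracer, and 20 uM heparin induces aggregation over 6 hr at 37 C.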
TRb SRC2 PPI: inhibitors of human thyroid hormone receptor beta-SRC2 interaction | P10828 | TRbeta-SRC2 peptide binding, fluorescence polarization; receptor liganded with 1 µM T3 | Potency, µM (titrated, usually from 106 µM), usual class: inhibitors | hit rate 0.065% among 280,000 | AID 1469; note: nearly all actives have a fitted effect of over 50% in size
Target sequence (P10828 whole entry, looked up): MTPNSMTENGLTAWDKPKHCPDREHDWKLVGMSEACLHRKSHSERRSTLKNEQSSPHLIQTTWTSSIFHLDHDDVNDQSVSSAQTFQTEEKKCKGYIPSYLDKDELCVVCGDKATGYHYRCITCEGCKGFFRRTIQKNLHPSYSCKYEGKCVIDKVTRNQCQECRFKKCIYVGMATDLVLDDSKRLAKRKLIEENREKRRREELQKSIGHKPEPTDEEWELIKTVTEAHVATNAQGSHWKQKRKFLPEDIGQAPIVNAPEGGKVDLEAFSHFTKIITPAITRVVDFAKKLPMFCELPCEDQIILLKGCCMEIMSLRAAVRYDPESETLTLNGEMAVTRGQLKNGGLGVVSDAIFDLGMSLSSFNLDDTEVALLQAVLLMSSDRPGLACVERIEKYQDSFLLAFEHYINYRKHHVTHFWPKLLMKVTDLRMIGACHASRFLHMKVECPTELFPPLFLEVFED
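Each compound concentration gave % activity, normalized to unbound and bound Texas Red SRC2 controls, from polarization read after 5 hr ambient incubation with T3-loaded human TRb LBD.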
Tau fluor counter: counter-screen for tau fibril formation inhibitors | Potency, µM (highest dose often 57.7 µM) | AID 1463 | tau K18 P301L Alexa594 fluorescence, heparin fibrillization | hit rate 0.93% among 280,000; note: nearly all actives have a fitted effect of over 55% in size
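Human tau K18 P301L (15 uM unlabeled, 0.24 uM Alexa 594-labeled) in 100 mM sodium acetate pH 7 with 20 uM heparin, 6 hr at 37 C. ThT 30 uM added, 1 hr ambient; Alexa 594 FP and total fluorescence read at 555/632 nm.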
Numbers stand for hits; 0 = inactive; ? = inconclusive; - = no result shown; [ ] = another dose, or the depositor's remark. Unless noted, calls come from the whole dose curve; as a rule, active = well fitted curve in the direction sought with a large enough effect; inconclusive = small, poorly fitted or top-dose-only effect, or another doubt; inactive = no such curve, though single readings can be large; an effect the other way counts as inactive or inconclusive.

SMILES	Tau fibril ThT	TR SRC2 fluor cs	Tau fibril FP	TRb SRC2 PPI	Tau fluor counter
O=C1OC2(c3ccccc31)c1cc(I)c(O)c(I)c1Oc1c2cc(I)c(O)c1I	-	39.8µM[fluorescent]	-	?	-
CCOc1ccc(N2Nc3n[nH]c(N)c3N2)cc1	13µM	0	0	0	?
CCOc1ccc(NC(=O)CC2Nc3ccccc3NC2=O)cc1 (stereo not given)	?	0	0	0	0
COc1ccc(OC)c(Nc2nc(NCCC(C)C)nc(N)c2[N+](=O)[O-])c1	25µM	0	0	0	20µM[quencher]
Cc1ccc(S(=O)(=O)N2CCc3nc(-c4ccccc4)c4c(c3C2)CO[C@@H](C)C4)cc1	0[11.5 µM]	0[11.2 µM]	0[11.6 µM]	0[11.2 µM]	0[11.6 µM]
CC(=O)Oc1cc(-c2coc3cc(OC(C)=O)c(OC(C)=O)c(OC(C)=O)c3c2=O)cc(OC(C)=O)c1OC(C)=O	3.55µM	0	8.91µM	0	?
CN(C)c1ccc(NC(=O)c2ccc3nsnc3c2)cc1	7.94µM	0	0	0	0
COc1ccc(C2NC(=O)NC3=C2CCc2ccccc23)cc1 (stereo not given)	25.1µM	0	?	0	0
Cc1ccc2occ(CC(=O)Nc3ccc(S(=O)(=O)N4CCC(C)CC4)cc3)c2c1	0	0	8.91µM	0	?
CCCN1C(=O)/C(=C\C=C2/C=CN(CC)c3ccccc32)SC1=S	0	?	0	0	0
Cc1ccc(NS(=O)(=O)c2ccc3[nH]c4c(c3c2)CCCCCC4)cc1C	0	0	0	0	13µM[quencher]
Cc1cccc(NC(=O)c2nc[nH]c2C(=O)N[C@@H](C)C(=O)OCc2ccccc2)c1	0	0	14µM	0	?
CN1C(=O)C2CCCCN2c2ccc(C(=O)NCc3ccccc3Br)cc21 (stereo not given)	0	0	0	0	0
CCCCC/C=C\C\C=C/C=C/C=C/[C@@H](SC[C@H](N)C(=O)NCC(=O)O)[C@@H](O)CCCC(=O)O	0	0	0	0	0
CCCCNc1nc(C)nc2c1nc(-c1ccccc1)n2C1CCN(Cc2ccccc2)C1 (stereo not given)	0	0	0	0	0
OCCNc1nc(Nc2ccccc2)nc2ccccc12	0	0	0	0	0
Oc1sc(C=Nc2ccccc2)c2ccccc12	?	0	0	0	14.1µM[quencher]
N[C@@H](Cc1ccc(O)cc1)C(=O)O	0	0	0	0	0
CN1c2ccccc2C(C)(C)C12C=Nc1c(ccc3ccccc13)O2 (stereo not given)	32µM	0	?	?	?
O=C(/C=C/c1ccccc1)Nc1ncn[nH]1	10µM	0	?	0	0
Cc1cc(C)cc(-c2cc3c(c(-c4c(O)c(-c5cc(C)cc(C)c5)cc5c4CCCC5)c2O)CCCC3)c1	0	0	0	0	0
Cc1sc(-c2ccncc2)nc1OC(=O)c1ccc(Cl)cc1	?	0	0	0	0
O=C(CCc1ccccc1)Nc1ncn[nH]1	0	0	0	0	0
CN1C2C=C3C(C#N)=C(N)C(C#N)(C#N)[C@H](c4c(F)cccc4F)[C@H]3C1CC2 (stereo not given in full)	14µM	0	?	0	0
O=C(Nc1ccc(S(=O)(=O)N(Cc2ccccc2)c2ccccc2)cc1)c1ccccc1F	0	0	?	0	0
SMILES	Tau fibril ThT	TR SRC2 fluor cs	Tau fibril FP	TRb SRC2 PPI	Tau fluor counter
CCN1CCN(c2cc(C)c3cc(NC(=O)/C=C/c4ccc(C)cc4)ccc3n2)CC1	4.47µM	0	0	0	14.1µM[quencher]
O=S(=O)(c1ccc(Cl)cc1)c1nc(-c2cccs2)oc1SCc1ccccc1F	0	0	0	0	?
Cn1c(NCc2ccccc2O)nc2ccccc21	0	0	0	0	0
CN(C)c1ccc(/C=C(\C#N)c2nc(-c3ccc(Cl)c(Cl)c3)cs2)cc1	?	0	0	0	?
O=C(Nc1ccc(N2CCN(C(=O)c3ccccc3)CC2)cc1)c1ccc([N+](=O)[O-])o1	4.5µM	0	0	0	?
CCCCCOC(=O)CSc1nc2sc3c(c2c(=O)n1Cc1ccccc1)CC(C)(CC)OC3 (stereo not given)	0	0	0	0	0
CCCN1C(=O)/C(=C/c2c(N3CCNC(=O)C3CC(=O)OCC)nc3c(C)cccn3c2=O)SC1=S (stereo not given)	13µM	0	0	0	0
O=C1/C(=C\c2cccnc2)Sc2ccccc21	?	0	0	0	0
CC(=O)c1ccc2c(c1)N(CCCN(C)C)c1ccccc1S2	-	0	-	0	-
Cc1cccc(NCCC(=O)c2ccc([N+](=O)[O-])cc2)c1C	?	0	0	0	8.9µM[quencher]
COc1cccc(N2CCN(c3ncc4c(n3)CCN(Cc3ccc(Br)cc3)C4)CC2)c1	0	0	0	0	0
O=C(N/N=C/c1cn(CCOc2ccccc2)c2ccccc12)c1ccncc1	?	0	0	0	14µM[quencher]
Nc1ccc(C(=O)O)c(O)c1	?	0	0	0	?
CCOC(=O)C1=C(c2ccccc2)O/C(=C(\C(=O)OC)C(F)(F)F)S1	0	0	0	0	0
COC(=O)[C@H](Cc1ccccc1)NC(=O)O[C@@H]1C(=O)c2ccc(OC)cc2O[C@H]1c1cccc(C(F)(F)F)c1	0	0	0	0	0
CC(=O)/C(=N/Nc1ccccc1)Sc1nnc(CCc2ccccc2)n1-c1ccccc1	0	0.35µM[quencher]	0	?	0
Cc1ccc2cccc(NC(=O)COc3ccccc3Cl)c2n1	?	16µM[quencher]	0	0	?
CCC(C)C(N)C(=O)NC(CC(N)=O)C(=O)NC(CC(C)C)C(=O)NC(CCCCN)C(=O)NC(C)C(=O)NC(CC(C)C)C(=O)NC(C)C(=O)NC(C)C(=O)NC(CC(C)C)C(=O)NC(C)C(=O)NC(CCCCN)C(=O)NC(CCCCN)C(=O)NC(C(=O)NC(CC(C)C)C(N)=O)C(C)CC (stereo not given)	-	0	-	0	-
CC(C)CC(=O)Nc1ccc(C(=O)OCc2cc(=O)n3nc(C(C)C)sc3n2)cc1	0	0	0	0	0
CC(C)(C)c1ccc(NC(=O)CSc2nnc(-c3n[nH]c4ccccc34)o2)cc1	0	?	32µM	0	?
COc1ccc(/C=N/NC(=O)CNC(=O)COc2ccccc2)cc1	0	0	0	0	0
CCCC(=O)N1CCN(c2ccc(NC(=O)c3ccc([N+](=O)[O-])o3)cc2Cl)CC1	13µM	0	?	0	0
Cc1ccc2c(CC(=O)Nc3cccc(C(F)(F)F)c3)coc2c1	0	0	25.1µM	0	?
COc1ccc(NCc2nnc(SCC(=O)Nc3ccc(OC)cc3)n2C)cc1	0	0	0	0	0
CN(C)c1ccc(/C=N/NC(=O)c2cccc(C(=O)N/N=C/c3ccc(N(C)C)cc3)n2)cc1	0	0	0	0	0
COc1ccc(-c2c(C)nn3c4c(cnc23)C(=O)CC(c2ccc(C)cc2)C4)cc1 (stereo not given)	0	14µM[quencher]	0	0	0
Cc1cc(C(=O)CSc2nnnn2-c2ccccc2)c(C)n1-c1ccc2c(c1)OCO2	?	0	0	0	?
N#Cc1sc2nc(N3CCCCC3)c3c(c2c1N)CCCC3	?	0	0	0	16µM[quencher]
CC(CNC(=S)Nc1cc(F)cc(F)c1)CSc1ccc(Cl)cc1 (stereo not given)	0	0	28.2µM	0	?
Cc1cc(C)cc(NC(=O)CSc2nc(-c3ccccc3)c3cc(F)ccc3n2)c1	0	0	0	0	0
